The source of these data is PubChem BioAssay (EPA / NIEHS).

Read-out in assay [1]: Plasminogen activator inhibitor-1 (PAI1), SERPINE1 (gene 5054)
Nature of the assay: BSK_MyoF_PAI1: BioMAP Diversity Plus: MyoF Assay for Plasminogen activator inhibitor-1 (PAI1) Biomarker Activity (AID 2284256).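 On outcome: PAI-1 protein level measured by ELISA in fibroblast cultures; PAI-1 read 24 h after compound addition.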 The conditions noted are these: primary human lung fibroblasts. Summed up:
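Primary human lung fibroblasts are dosed and incubated 24 h. PAI-1 is then measured by ELISA, while parallel cultures undergo SRB staining for overt cytotoxicity. Increases over DMSO define activity.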

Read-out in assay [2]: Interleukin-8 (IL8), CXCL8 (gene 3576)
The assay can be described thus: BSK_MyoF_IL8: BioMAP Diversity Plus: MyoF Assay for Interleukin-8 (IL8) Biomarker Activity (AID 2284261). Particulars: primary human lung fibroblasts. Summed up: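 IL-8 levels were measured by ELISA in human lung fibroblasts harvested 24 h after compound addition. Responses were analysed as gain of signal over the DMSO baseline.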

Read-out in assay [3]: Decorin, DCN (gene 1634)
The assay can be described thus: BSK_MyoF_Decorin: BioMAP Diversity Plus: MyoF Assay for Decorin Biomarker Activity (AID 2284265). Particulars: primary human lung fibroblasts. Summed up:
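Compound is added to lung fibroblast cultures; cells incubate 24 h; decorin is then measured by ELISA; the response is analysed upward against DMSO controls.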

Read-out in assay [4]: CD69, CD69 (gene 969)
Nature of the assay: BSK_IMphg_CD69: BioMAP Diversity Plus: IMphg Assay for CD69 Biomarker Activity (AID 2284257). Particulars: primary human endothelial cells with macrophages. The method, then:
BSK_IMphg is a cell-based, multiplexed-readout assay that uses venular endothelial cells and macrophages, a human vascular primary cell, with measurements taken at 24 hours after chemical dosing in a microplate: 96-well plate.BSK_IMphg_CD69 is an assay component measured in the BSK_IMphg assay. It measures CD69 antibody related to regulation of gene expression using ELISA technology.Data from the assay component BSK_IMphg_CD69 was analyzed at the endpoint, BSK_IMphg_CD69, in the positive analysis fitting direction relative to DMSO as the negative control and baseline of activity. Using a type of binding reporter, gain or loss-of-signal activity can be used to understand protein changes. To generalize the intended target to other relatable targets, this assay endpoint is annotated to the 'cytokine' intended target family, where the subfamily is 'inflammatory factor'.
(§1) The levels of cell surface (or secreted, indicated by the prefix "s") biomarker endpoints were measured by ELISA. Overt cytotoxicity to cells in confluent adherent cultures (all systems other than the BT system) was assessed by measuring total protein levels using sulforhodamine B (SRB) staining in parallel cultures at the time of biomarker measurements, indicated as SRB endpoints. For proliferation assays for adherent cell types, individual cell types are cultured at sub-confluence and relative cell numbers quantified by SRB staining at time points optimized for each system (48 h: 3C and CASM3C systems; 72 h: BT and HDF3CGF systems; 96 h: SAg system). SRB was performed by staining cells with 0.1% SRB after fixation with 10% TCA and reading wells at 560 nm.Viability and proliferation of PBMC (T cells) was quantified by Alamar Blue reduction for the SAg and BT systems. […] Then, Alamar Blue (20 uL/well) (Invitrogen, Cat DAL1100) was added for 6 h, and the plates were read with a fluorescence microplate reader at 546/580 nm (excitation/emission). […] Plates were read after 6 h.

Read-out in assay [5]: Eotaxin 3, CCL26 (gene 10344)
Nature of the assay: BSK_BF4T_Eotaxin3: BioMAP Diversity Plus: BF4T Assay for Eotaxin 3 Biomarker Activity (AID 2284258). Particulars: primary human bronchial epithelial cells with fibroblasts. In short, it runs like this: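 Co-culture of human bronchial epithelial cells and dermal fibroblasts, exposed to chemicals for 24 h versus DMSO. Eotaxin-3 quantified by ELISA; cytotoxicity checked in parallel cultures by sulforhodamine B total-protein staining.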

Read-out in assay [6]: Monocyte Chemoattractant Protein-1 (MCP1), CCL2 (gene 6347)
The assay can be described thus: BSK_BF4T_MCP1: BioMAP Diversity Plus: BF4T Assay for Monocyte Chemoattractant Protein-1 (MCP1) Biomarker Activity (AID 2284259). The conditions noted are these: primary human bronchial epithelial cells with fibroblasts. Summed up:
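Co-culture of bronchial epithelial cells and dermal fibroblasts dosed with chemical; MCP-1 measured by ELISA 24 h later. Activity fitted in positive direction versus DMSO; cytotoxicity checked by SRB staining in parallel cultures.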

Read-out in assay [7]: Intercellular Adhesion Molecule 1 (ICAM1), ICAM1 (gene 3383)
The assay can be described thus: BSK_BF4T_ICAM1: BioMAP Diversity Plus: BF4T Assay for Intercellular Adhesion Molecule 1 (ICAM1) Biomarker Activity (AID 2284260). Particulars: primary human bronchial epithelial cells with fibroblasts. Summed up:
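Co-culture of human bronchial epithelial cells and dermal fibroblasts exposed 24 h to chemical; cell-surface ICAM-1 quantified by ELISA. Parallel SRB total-protein staining assessed cytotoxicity; activity fitted relative to DMSO.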

Read-out in assay [8]: CD90, THY1 (gene 7070)
Nature of the assay: BSK_BF4T_CD90: BioMAP Diversity Plus: BF4T Assay for CD90 Biomarker Activity (AID 2284262). Particulars: primary human bronchial epithelial cells with fibroblasts. In short, it runs like this: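 Co-culture of human bronchial epithelial cells and dermal fibroblasts, 24 h compound exposure. Cell-surface CD90 measured by ELISA relative to DMSO; parallel SRB total-protein staining for cytotoxicity.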

Read-out in assay [9]: Interleukin-8 (IL8), CXCL8 (gene 3576)
The assay can be described thus: BSK_BF4T_IL8: BioMAP Diversity Plus: BF4T Assay for Interleukin-8 (IL8) Biomarker Activity (AID 2284263). Particulars: primary human bronchial epithelial cells with fibroblasts. The method, then: BSK_BF4T is a cell-based, multiplexed-readout assay that uses bronchial epithelial cells and dermal fibroblasts, a human vascular primary cell, with measurements taken at 24 hours after chemical dosing in a microplate: 96-well plate.BSK_BF4T_IL8 is an assay component measured in the BSK_BF4T assay. It measures IL-8 antibody related to regulation of gene expression using ELISA technology.Data from the assay component BSK_BF4T_IL8 was analyzed at the endpoint, BSK_BF4T_IL8, in the positive analysis fitting direction relative to DMSO as the negative control and baseline of activity. Using a type of binding reporter, gain or loss-of-signal activity can be used to understand protein changes. To generalize the intended target to other relatable targets, this assay endpoint is annotated to the 'cytokine' intended target family, where the subfamily is 'interleukins'.
as §1

Read-out in assay [10]: Interleukin-1 alpha (IL1a), IL1A (gene 3552)
The assay can be described thus: BSK_BF4T_IL1a: BioMAP Diversity Plus: BF4T Assay for Interleukin-1 alpha (IL1a) Biomarker Activity (AID 2284264). The conditions noted are these: primary human bronchial epithelial cells with fibroblasts. Summed up:
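Human bronchial epithelial cells co-cultured with dermal fibroblasts, dosed and read at 24 h. Secreted/surface IL-1α quantified by ELISA; gain-of-signal fitted relative to DMSO baseline. Parallel SRB total-protein staining tracked cytotoxicity.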

Structures are written as SMILES. Several values for one entry are separate records, joined by “and”; a condition that tells them apart may be missing. Equal values may be shown once. The source holds several records for some structures; these can differ, active in one and inactive in another. Activity calls are given as the source filed them. How the source made its calls: active means hit-call score of the fitted dose curve at least 0.9, where 1 is the maximum; inactive means score below 0.9.

In the case of `COC(=O)c1sccc1S(=O)(=O)NC(=O)Nc1nc(C)nc(OC)n1`, the outcome in [1], in [2] and in assay [3] was inactive.
On to `Oc1ccc(-c2ccccc2)cc1`, for which the outcome in [1], in [2] and in assay [3] was inactive.
On to `O=C(O)C(F)(F)C(F)(F)C(F)(F)C(F)(F)C(F)(F)C(F)(F)F`, for which the result in assay [1], in [4], in [5], in assay [6], in assay [7] and in assay [2] was inactive. Also, the result in assay [8], in [9], in assay [10] and in assay [3] was inactive.
As for `COP(=S)(OC)Oc1ccc(Sc2ccc(OP(=S)(OC)OC)cc2)cc1`, the result in assay [1] and in assay [3] was inactive. Also, the AC50 – broadly, the concentration at which the activity in the assay is half-maximal – in assay [2] was 20 µM (active).
Take `CCCCCCCCC(=O)NCc1ccc(O)c(OC)c1`: the outcome in assay [1], in [2] and in [3] was inactive.
`CCOC(=O)/C=C(C)/C=C/C[C@@H](C)CCCC(C)C`: the half-maximal activity concentration (AC50) is 32.3 µM (active) in assay [1] and 20 µM (active) in assay [3]. Also, the outcome in assay [2] was inactive.
Regarding `CC(C)CCCCCCOC(=O)c1ccccc1C(=O)OCCCCCCC(C)C`, the result in assay [1], in [2] and in assay [3] was inactive.
Consider `CCSC(C)CC1CC(=O)C(C(CC)=NOC/C=C/Cl)=C(O)C1` (stereo not given), for which the outcome in assay [1], in assay [2] and in [3] was inactive.
Consider `CC1(C)Cc2cccc(O)c2O1`, for which the result in [1], in assay [2] and in assay [3] was inactive.
Regarding `O=C(OC1CCCCC1)c1ccccc1C(=O)OC1CCCCC1`, the AC50 is 20.9 µM (active) in assay [1] and 5.72 µM (active) in assay [2]. The result in assay [3] was inactive.
`O=[N+]([O-])c1ccc2c3c(cccc13)CC2`: the result in [1], in assay [2] and in assay [3] was inactive.
Turning to `COC[C@H](C)N(C(=O)CCl)c1c(C)csc1C`, the result in [1], in assay [2] and in assay [3] was inactive.
Regarding `BrCCBr`, the outcome in [1], in [2] and in assay [3] was inactive.
Consider `CC(=O)C(Cl)C(=O)N(C)C` (stereo not given), for which the outcome in assay [1], in assay [2] and in [3] was inactive.
With `OCc1ccco1`, the result in assay [1], in assay [2] and in assay [3] was inactive.
On to `COP(=S)(OC)Oc1cc(Cl)c(Cl)cc1Cl`, for which the outcome in assay [1] and in [3] was inactive. Moreover, the AC50 in assay [2] was 4.59 µM (active).
Turning to `CC(C)c1ccc(CO)cc1`, the result in assay [1], in assay [2] and in assay [3] was inactive.
As for `Nc1ccc(-c2ccc(N)c(Cl)c2)cc1Cl`, the outcome in [1] and in assay [3] was inactive. Moreover, the concentration at half-maximal activity (AC50) in assay [2] is 2.04 µM (active).
Take `C(=NC1CCCCC1)=NC1CCCCC1`: the values for the half-maximal activity concentration (AC50) in assay [1] and in [2] were 7.53 µM (active) and 33.1 µM (active), respectively. Moreover, the result in assay [3] was inactive.
Turning to `CCNc1nc(NC(C)(C)C)nc(SC)n1`, the outcome in [1], in [2] and in assay [3] was inactive.
For the molecule `COc1cc(OC)nc(NC(=O)NS(=O)(=O)c2ncccc2C(=O)N(C)C)n1`, the result in assay [1], in assay [2] and in [3] was inactive.
On to `COP(=S)(OC)Oc1ccc(S(=O)(=O)N(C)C)cc1`, for which the outcome in assay [1], in [2] and in [3] was inactive.
Turning to `CCOP(=S)(OCC)Oc1ccc(S(C)=O)cc1` (stereo not given), the result in assay [1], in assay [2] and in assay [3] was inactive.
For `COP(=S)(OC)Oc1c(Cl)cc(C)cc1Cl`, the outcome in [1], in assay [2] and in [3] was inactive.
For the molecule `O=Cc1cccc(Oc2ccccc2)c1`, the result in [1], in assay [2] and in assay [3] was inactive.
For the molecule `O=C(O)CCC(F)(C(F)(F)F)C(F)(F)F`, the outcome in assay [1], in assay [4], in assay [5], in assay [6], in [7] and in assay [2] was inactive. The outcome in assay [8], in assay [9], in [10] and in assay [3] was inactive.
Take `O=S(=O)(c1ccc(Cl)cc1)c1ccc(Cl)cc1`: the outcome in assay [1], in assay [2] and in assay [3] was inactive.
Regarding `Nc1ncc([N+](=O)[O-])s1`, the result in [1], in assay [2] and in [3] was inactive.
Turning to `Nc1cccc2ccccc12`, the result in assay [1] and in [3] was inactive. The AC50 in [2] is 11.4 µM (active).
Take `CCOP(=S)(OCC)SCCS(=O)(=O)CC`: the result in assay [1], in assay [2] and in assay [3] was inactive.
On to `CCCCC(CC)CO[N+](=O)[O-]` (stereo not given), for which the result in assay [1], in assay [2] and in [3] was inactive.
Consider `NC(=S)Nc1ccccc1`, for which the result in assay [1], in assay [2] and in assay [3] was inactive.
Regarding `ClC1=C(Cl)[C@]2(Cl)[C@H]3[C@H]([C@H]4C=C[C@H]3C4)[C@@]1(Cl)C2(Cl)Cl`, the outcome in assay [1] and in assay [3] was inactive. Besides, the AC50 in assay [2] was 2.92 µM (active).
Consider `ClC(Cl)=C(Cl)C(Cl)=C(Cl)Cl`, for which the outcome in assay [1] and in [3] was inactive. Moreover, the AC50 in assay [2] is 15.1 µM (active).
As to `Oc1c(I)cc(I)cc1I`, the result in assay [1] and in [3] was inactive. In assay [2], the AC50 is 3.55 µM (active).
In the case of `O=C(O)C(F)(F)C(F)(F)C(F)(F)C(F)(F)C(F)(F)C(F)(F)C(F)(F)C(F)(F)C(F)(F)C(F)(F)F`, the AC50 is 5.52 µM (active) and 6.52 µM (active) in assay [1]; 3.14 µM (active) and 3.33 µM (active) in [5]; 5.55 µM (active) and 5.18 µM (active) in assay [6]; 5.15 µM (active) and 4.51 µM (active) in assay [7]; 6.34 µM (active) and 6.43 µM (active) in [2]; 4.83 µM (active) in assay [8]. For the same molecule, the AC50 in [9] is 5.82 µM (active) and 5.74 µM (active); in [10], 5.56 µM (active) and 6.17 µM (active); in assay [3] it was 5.02 µM (active) and 5.16 µM (active). In addition, the result in assay [4] and in [8] was inactive.
